The target in test [1] is T1, Inhibitor of nuclear factor kappa-B kinase subunit epsilon (Homo sapiens) (UniProt Q14164).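 Note: reported values are averaged percent inhibition figures against human IKKε.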
T1 sequence (whole entry): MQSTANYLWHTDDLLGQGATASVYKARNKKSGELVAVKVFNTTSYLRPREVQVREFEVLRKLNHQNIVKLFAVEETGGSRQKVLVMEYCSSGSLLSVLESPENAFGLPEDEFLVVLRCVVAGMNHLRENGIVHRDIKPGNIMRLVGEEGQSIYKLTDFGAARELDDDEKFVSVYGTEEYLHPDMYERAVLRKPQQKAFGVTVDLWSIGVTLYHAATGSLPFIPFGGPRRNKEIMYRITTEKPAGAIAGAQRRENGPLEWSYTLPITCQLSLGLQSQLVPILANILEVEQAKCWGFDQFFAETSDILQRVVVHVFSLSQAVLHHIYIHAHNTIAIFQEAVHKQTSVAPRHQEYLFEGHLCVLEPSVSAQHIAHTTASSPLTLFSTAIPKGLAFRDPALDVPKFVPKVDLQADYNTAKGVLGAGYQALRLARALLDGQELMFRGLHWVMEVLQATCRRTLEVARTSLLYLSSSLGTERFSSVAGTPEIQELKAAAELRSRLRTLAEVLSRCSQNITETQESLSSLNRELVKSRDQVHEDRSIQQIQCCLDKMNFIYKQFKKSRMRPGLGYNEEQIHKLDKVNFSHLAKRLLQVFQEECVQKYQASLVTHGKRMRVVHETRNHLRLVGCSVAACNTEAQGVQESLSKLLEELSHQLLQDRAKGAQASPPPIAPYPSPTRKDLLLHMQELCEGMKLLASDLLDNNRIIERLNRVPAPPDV
The following applies: at 1 µM.

Test [2] deals with T2, Serine/threonine-protein kinase Nek1 (Homo sapiens) (UniProt Q96PY6).
T2 sequence (whole entry): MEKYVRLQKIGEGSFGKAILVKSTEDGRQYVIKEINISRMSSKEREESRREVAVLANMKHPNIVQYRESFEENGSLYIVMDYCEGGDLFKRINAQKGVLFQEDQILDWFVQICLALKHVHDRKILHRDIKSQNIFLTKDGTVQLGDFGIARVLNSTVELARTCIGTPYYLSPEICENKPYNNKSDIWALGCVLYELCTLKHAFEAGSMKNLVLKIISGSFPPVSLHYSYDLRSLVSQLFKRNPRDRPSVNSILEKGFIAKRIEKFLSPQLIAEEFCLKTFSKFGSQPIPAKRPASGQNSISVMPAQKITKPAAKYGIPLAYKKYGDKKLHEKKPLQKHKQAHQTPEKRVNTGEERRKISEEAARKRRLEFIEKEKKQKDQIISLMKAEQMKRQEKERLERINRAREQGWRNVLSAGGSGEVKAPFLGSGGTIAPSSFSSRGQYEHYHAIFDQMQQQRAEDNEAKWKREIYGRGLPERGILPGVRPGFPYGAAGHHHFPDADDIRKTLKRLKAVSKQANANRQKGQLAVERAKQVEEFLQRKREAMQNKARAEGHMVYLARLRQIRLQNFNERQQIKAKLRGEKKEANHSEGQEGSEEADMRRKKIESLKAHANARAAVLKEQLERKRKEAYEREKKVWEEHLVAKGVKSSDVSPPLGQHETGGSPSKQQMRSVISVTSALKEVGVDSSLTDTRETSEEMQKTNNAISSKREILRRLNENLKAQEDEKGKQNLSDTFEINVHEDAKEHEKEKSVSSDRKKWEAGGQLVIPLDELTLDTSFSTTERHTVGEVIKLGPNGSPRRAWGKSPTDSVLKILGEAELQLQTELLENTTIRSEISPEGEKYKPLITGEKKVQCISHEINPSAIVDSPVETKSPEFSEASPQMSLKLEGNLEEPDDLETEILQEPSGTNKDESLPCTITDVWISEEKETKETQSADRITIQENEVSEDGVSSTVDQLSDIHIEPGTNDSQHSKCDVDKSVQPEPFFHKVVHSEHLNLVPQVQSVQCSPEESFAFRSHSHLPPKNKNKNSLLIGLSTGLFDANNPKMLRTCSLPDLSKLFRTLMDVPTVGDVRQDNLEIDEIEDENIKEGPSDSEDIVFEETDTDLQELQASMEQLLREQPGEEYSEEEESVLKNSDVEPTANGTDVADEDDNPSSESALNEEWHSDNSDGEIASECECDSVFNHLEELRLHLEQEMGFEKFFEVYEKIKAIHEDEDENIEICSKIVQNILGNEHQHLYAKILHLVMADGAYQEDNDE
As to conditions: at 0.1 µM.

In test [3] the target is T2, Serine/threonine-protein kinase Nek1 (Homo sapiens). As to conditions: at 1 µM.
Test [4] concerns the target T3, Serine/threonine-protein kinase Nek2 (Homo sapiens) (UniProt P51955).
T3 sequence (whole entry): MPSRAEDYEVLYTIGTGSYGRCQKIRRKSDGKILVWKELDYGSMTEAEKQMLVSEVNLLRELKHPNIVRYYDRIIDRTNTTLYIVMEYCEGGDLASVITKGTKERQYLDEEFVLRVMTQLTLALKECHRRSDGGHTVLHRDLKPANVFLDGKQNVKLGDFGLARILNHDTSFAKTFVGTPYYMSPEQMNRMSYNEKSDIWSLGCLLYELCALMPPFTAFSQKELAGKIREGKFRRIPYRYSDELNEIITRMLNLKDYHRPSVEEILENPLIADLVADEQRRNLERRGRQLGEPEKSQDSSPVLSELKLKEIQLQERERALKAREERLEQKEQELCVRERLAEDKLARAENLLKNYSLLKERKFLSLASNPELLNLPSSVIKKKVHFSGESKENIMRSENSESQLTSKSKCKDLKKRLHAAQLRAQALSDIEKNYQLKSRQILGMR
The following applies: at 0.1 µM.

The target in test [5] is T3, Serine/threonine-protein kinase Nek2 (Homo sapiens). The following applies: at 1 µM.
Test [6] deals with Serine/threonine-protein kinase Nek6 (Homo sapiens) (UniProt Q9HC98). As to conditions: at 0.1 µM.
For test [7] the target is unchanged. The following applies: at 1 µM.
Test [8] addresses Serine/threonine-protein kinase Nek7 (Homo sapiens) (UniProt Q8TDX7). The following applies: at 0.1 µM.
Test [9] shares this target. The following applies: at 1 µM.
Test [10] concerns the target T4, Serine/threonine-protein kinase Nek9 (Homo sapiens) (UniProt Q8TD19).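 Note: reported value is the mean percent inhibition of NEK9.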
T4 sequence (whole entry): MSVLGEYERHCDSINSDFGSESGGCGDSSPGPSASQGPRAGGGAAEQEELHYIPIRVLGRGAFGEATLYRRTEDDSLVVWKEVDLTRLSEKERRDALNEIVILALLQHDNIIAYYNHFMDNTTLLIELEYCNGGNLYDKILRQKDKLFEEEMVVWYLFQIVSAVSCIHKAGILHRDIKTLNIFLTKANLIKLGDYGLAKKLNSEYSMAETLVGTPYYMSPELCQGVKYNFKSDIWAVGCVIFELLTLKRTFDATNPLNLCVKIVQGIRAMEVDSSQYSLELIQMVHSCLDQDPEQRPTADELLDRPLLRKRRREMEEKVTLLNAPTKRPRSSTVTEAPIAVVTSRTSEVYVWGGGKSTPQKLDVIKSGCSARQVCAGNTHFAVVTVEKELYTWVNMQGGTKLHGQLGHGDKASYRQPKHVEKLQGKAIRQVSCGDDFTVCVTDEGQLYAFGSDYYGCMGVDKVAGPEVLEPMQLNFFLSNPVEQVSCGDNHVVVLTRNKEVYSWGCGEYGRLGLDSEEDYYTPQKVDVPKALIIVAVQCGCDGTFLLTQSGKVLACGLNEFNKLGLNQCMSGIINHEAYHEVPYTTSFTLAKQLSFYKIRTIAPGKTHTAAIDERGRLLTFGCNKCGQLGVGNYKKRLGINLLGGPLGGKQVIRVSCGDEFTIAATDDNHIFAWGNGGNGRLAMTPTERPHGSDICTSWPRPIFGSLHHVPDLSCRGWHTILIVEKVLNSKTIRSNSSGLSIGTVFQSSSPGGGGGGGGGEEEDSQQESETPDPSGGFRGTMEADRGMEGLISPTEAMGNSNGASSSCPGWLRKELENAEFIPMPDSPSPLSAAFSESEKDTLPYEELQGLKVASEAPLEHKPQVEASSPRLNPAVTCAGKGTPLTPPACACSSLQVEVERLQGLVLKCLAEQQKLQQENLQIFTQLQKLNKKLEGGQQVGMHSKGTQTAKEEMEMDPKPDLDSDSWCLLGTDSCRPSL
As to conditions: at 0.1 µM.

What is called inhibition is the change of the read-out against control, counted positive when it falls.

Chain of Serine/threonine-protein kinase Nek7 (Homo sapiens) (Q8TDX7 whole entry, looked up): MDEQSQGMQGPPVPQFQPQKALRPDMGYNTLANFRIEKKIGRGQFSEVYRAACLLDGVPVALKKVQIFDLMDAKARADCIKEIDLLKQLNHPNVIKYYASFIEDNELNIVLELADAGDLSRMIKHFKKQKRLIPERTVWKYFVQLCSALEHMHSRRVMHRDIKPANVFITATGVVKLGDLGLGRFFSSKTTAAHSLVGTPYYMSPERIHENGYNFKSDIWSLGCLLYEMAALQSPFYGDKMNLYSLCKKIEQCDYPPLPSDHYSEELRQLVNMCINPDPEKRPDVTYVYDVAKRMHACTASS
Chain of Serine/threonine-protein kinase Nek6 (Homo sapiens) (Q9HC98 whole entry): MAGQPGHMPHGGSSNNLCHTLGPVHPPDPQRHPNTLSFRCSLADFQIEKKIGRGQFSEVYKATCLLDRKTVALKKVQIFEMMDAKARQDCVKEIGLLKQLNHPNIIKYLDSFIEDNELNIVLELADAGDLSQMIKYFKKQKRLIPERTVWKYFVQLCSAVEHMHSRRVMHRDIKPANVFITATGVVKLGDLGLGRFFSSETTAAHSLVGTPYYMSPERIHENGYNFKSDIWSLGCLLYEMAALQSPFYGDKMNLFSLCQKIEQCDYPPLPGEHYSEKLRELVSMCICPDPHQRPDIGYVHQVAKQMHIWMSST

For the compound `Cc1cc(O)cc(C)c1/C=C/c1cncc(-c2nn[nH]n2)c1`, the inhibition was 4.14% in [1]; 3.13% in [2]; 3.26% in test [3]; 5.36% in [4]; 4.88% in [5]; 1.26% in test [6]. The inhibition in test [7] was 1.3%; in test [8] it was 4.96%; in test [9] it was 4.04%; in test [10] it was 4.65%.
Turning to `CCCN1CCC(Oc2cc(Nc3nc(Nc4cccc(F)c4C(N)=O)c4cc[nH]c4n3)c(OC)cc2Cl)CC1`, the inhibition was -1.68% in test [1]; 0.59% in [2]; 0.62% in test [3]; -0.38% in test [4]; 1.09% in test [5]; 0.14% in test [6]. In addition, the inhibition is -2.04% in test [7], -8.48% in [8], 1.7% in [9] and -0.6% in test [10].
On to `NC(=O)c1cccc(Nc2nccc(Nc3cccc4[nH]ncc34)n2)c1`, for which the inhibition in test [1] was 21.4%; in test [2] it was 0.79%; in test [3], 8.86%; in test [4] it was -3.63%; in [5], -1.96%; in test [6], -4.36%. Further, the inhibition in [7] is -2.96%; in test [8], -1.67%; in test [9] it was -3.47%; in test [10], -0.63%.
With `COc1cccc(-n2ncc3c(N/N=C/c4cccc(F)c4)ncnc32)c1`, the inhibition in test [1] stood at 5.09%; in test [2], 2.19%; in test [3], 1.87%; in test [4] it was 3.27%; in test [5], 2.63%; in test [6], 2.56%. In addition, the inhibition in test [7] was found to be 1.3%; in test [8], 4.53%; in [9], 2.91%; in test [10] it was 3.6%.
Take `CC(=O)Nc1cccc(C#Cc2cncnc2Nc2ccc(OCc3cccc(F)c3)c(Cl)c2)n1`: the inhibition in [1] is 1.53%; in test [2] it was -2.25%; in [3], 1.58%; in [4], -2.96%; in test [5], -1.9%; in [6], 1.43%. Besides, the inhibition is 4.26% in test [7], -4.17% in test [8], -3.8% in [9] and 0.45% in test [10].
As for `CCn1c(-c2nonc2N)nc2cnc(Oc3cccc(NC(=O)c4ccc(OCCN5CCOCC5)cc4)c3)cc21`, the inhibition was 27.5% in test [1]; 1.53% in test [2]; 3.94% in test [3]; 3.27% in test [4]; 2.29% in [5]; 2.55% in [6]. Besides, the inhibition in [7] is 4.96%; in [8], 6.06%; in test [9], 3.89%; in [10] it was 7.58%.
In the case of `O=C1NC(=O)C(c2ccc(Cl)cc2)=C1Nc1ccc(Cl)c(C(=O)O)c1`, the inhibition is -2.57% in test [1]; -0.84% in test [2]; -2.3% in test [3]; -1.89% in test [4]; -2.45% in test [5]; 0.26% in test [6]. Besides, the inhibition in test [7] was 2.37%; in [8] it was -1.15%; in test [9], -3.67%; in [10], -5.68%.
In the case of `CCn1c(-c2nonc2N)nc2c(C#CC(C)(C)O)nc(OC[C@@H](N)c3ccccc3)cc21`, the inhibition in test [1] is 34.9%; in [2], 0.04%; in [3], 3.08%; in test [4], -1.09%; in test [5], 1.53%; in [6], -0.14%. Besides, the inhibition in [7] is 3.35%; in test [8], 0.12%; in [9] it was -0.33%; in test [10], -3.59%.

(Values after ChEMBL document CHEMBL1961873, “Compounds: GSK PKIS; Assays: Nanosyn kinase panel” (2012).)
